These results are taken from the supplement of paper PMC10338343.

± gives the standard deviation.

In this assay the test system is EfPiwi piRISC loaded with piRNA #1 (26 nt). The assay can be described thus: pre-steady-state target cleavage rate (min^-1); auxiliary factor: 500 nM Ephydatia muelleri Gtsf1; guide: piRNA #1 5'p-UGAGGUAGUAGGUUGUAUAGUAUCCA; MIWI and MILI are mouse PIWI proteins and EfPiwi is from a freshwater sponge; tags in brackets are library labels; higher = faster piRNA-guided slicing of the target. The essentials:
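A transcribed, DNA-blocked target RNA library (0.1 nM) and 1 nM active affinity-purified piRISC bearing one synthetic guide were incubated in HEPES–potassium acetate buffer at 33 °C for 0–8 or 0–960 min, either with or without 500 nM GTSF1 partner protein. Uncleaved targets were sequenced, normalised to depth and to weakly complementary targets, and pooled over three trials, with k3 capped at 0.0001 min^-1. The pre-steady-state cleavage rate was derived with a burst-and-steady-state fit.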
As to GGAGUGGAUACUAUACAACCUACUAGGUCA, the “pre-steady-state target cleavage rate” value was 0.00356 ± 0.002. In the case of GGAGACGAUAGUAUACAUCCUACUACCUCA, the “pre-steady-state target cleavage rate” value is 0.00323 ± 0.0026. For the sequence GGAGACCUAUGAUAUGUACCAACUACCACA, the “pre-steady-state target cleavage rate” value is less than 0.0001. For GGAGACCUAUGUAUACAACCAAGUACCUCA, the “pre-steady-state target cleavage rate” value was less than 0.0001. Consider GGAGACCUAACUAUACACCUACUACCUCA, for which the “pre-steady-state target cleavage rate” value is 0.00586 ± 0.0042.

On to GGAGACCUUACUAUACAACCUAGUACGUCA, for which the “pre-steady-state target cleavage rate” value amounted to 0.00357 ± 0.0023.

Take GGAGAGGAUACUAUACGAACCUACUACCUCA: the “pre-steady-state target cleavage rate” value stood at 0.0069 ± 0.0052. For GGAGACCUAUGAAUACAACCUACUACCUUA, the “pre-steady-state target cleavage rate” value is 0.00423 ± 0.0038. With GGAGACCUAACUAUACAACCUACUUCCUCA the figure was 0.00336 ± 0.0029; with GGAGACCUUACUAUACAAGCCUACUACCUCA, 0.00541 ± 0.0031.

For GGAGACGAUACUAUACAACCCUACUACCUCA, the “pre-steady-state target cleavage rate” value came out at 0.00604 ± 0.0029. Consider GGAGUGGAUUGUAUACAACCUACUACCUCA, for which the “pre-steady-state target cleavage rate” value came to 0.00594 ± 0.0037. GGAGUGGAUACUAUACAACCUACAACCUGA: the “pre-steady-state target cleavage rate” value came to 0.00253 ± 0.0013. Take GGAGACCUUACUAUACAACGCUACUACCUCA: the “pre-steady-state target cleavage rate” value stood at 0.00566 ± 0.0038. In the case of GGAGACCUUACUAUACAACCUAGUACCUGA, the “pre-steady-state target cleavage rate” value was found to be 0.00509 ± 0.0037. With GGAGACCAUACUAUACAACCACUACCUCA, the “pre-steady-state target cleavage rate” value was 0.00558 ± 0.0034. For the sequence GGAGACGAUACUAUACAACCUACUUGGUCA, the “pre-steady-state target cleavage rate” value amounted to 0.00312 ± 0.0021. GGAGACGAUACUAUACAACCUACUUACCUCA: the “pre-steady-state target cleavage rate” value was determined as 0.0069 ± 0.0023.

On to GGAGUGGAUACUAUACAAGCCUACUACCUCA, for which the “pre-steady-state target cleavage rate” value stood at 0.0104 ± 0.0053. Regarding GGAGACCAAACUAUACAACCAACUACCUCA, the “pre-steady-state target cleavage rate” value was 0.00588 ± 0.003.

Turning to GGAGACCUAUGUAUAGAACCUUCUACCUCA, the “pre-steady-state target cleavage rate” value was less than 0.0001. As to GGAGACCUAACUAUACAAGCCUACUACCUCA, the “pre-steady-state target cleavage rate” value was determined as 0.00432 ± 0.0033. Turning to GGAGAGGAUACUAUACAACCUACAACGUCA, the “pre-steady-state target cleavage rate” value turned out to be 0.00371 ± 0.0017. With GGAGUGGAUACUAUACAGACCUACUACCUCA the figure was 0.0116 ± 0.0053; with GGAGACCUAUGUAUACAACCUGACUACCUCA, less than 0.0001; with GGAGUGGAUACUAUACAACCUACUUCGUCA, 0.00391 ± 0.0021. As to GGAGACCAUACUAUACAACCUAGUACCUGA, the “pre-steady-state target cleavage rate” value amounted to 0.00278 ± 0.0021. With GGAGACCUAUGAUAUGUUGCAACUACCACA, the “pre-steady-state target cleavage rate” value was less than 0.0001. With GGAGACCUAUGAUAUGUACCCACUACCUCA the figure was less than 0.0001; with GGAGACGAAACUAUACAACCUACUAGCUCA, 0.00368 ± 0.0023.

In the case of GGAGACGAAACUAUACAAGCUACUACCUCA, the “pre-steady-state target cleavage rate” value was found to be 0.00338 ± 0.0017. To GGAGACGAUACAAUACAUCCUACUACCUCA belongs 0.00286 ± 0.0019; to GGAGACCUAUCUAUACCAACCUACUACCUCA, 0.00573 ± 0.0036; to GGAGACGAUACUAUACAACCUUCUACGUCA, 0.00448 ± 0.0019. On to GGAGACCUAUGAUAUCAACCUACUACCAUCA, for which the “pre-steady-state target cleavage rate” value was less than 0.0001. To GGAGACCUUACUAUACAACCUACUACCGCA belongs 0.00343 ± 0.0026; to GGAGUGGAUACUAUACAACGAUCUACCUCA, 0.00198 ± 0.0014. With GGAGACCAUACUAUACAACCUACUAGGUCA the figure was 0.00366 ± 0.0023.

GGAGACCUAUCUAUACAACCUAGUACGUCA: the “pre-steady-state target cleavage rate” value amounted to 0.00316 ± 0.0024.

With GGAGACGAUACUAUUCAACGUACUACCUCA, the “pre-steady-state target cleavage rate” value was 0.00355 ± 0.0011.
